# Pf apPOL inh: Pf-apPOL DNA polymerase inhibition. Recombinant Pf-apPOL, molecular beacon fluorescence, 1.5 h. inhibition, % at 10 µM. 0.25% of 210,000 active
# mHTT CaM bind: inhibitors of human mutant huntingtin-calmodulin interaction; P42858; AlphaScreen His-mHTT/GST-CaM binding, luminescence; inhibition, % at 15 µM; 3.6% of 190,000 active
# A number is an active result; - = inactive; . = no result given; ! = not confirmed by another sample. Sampled rows, rich in hits. Any-hit rate of the full collection: about 3.6%. Cut-off read from the data, not from the text of the source: active = inhibition above about 50%; inactive = the rest.
SMILES,Pf apPOL inh,mHTT CaM bind
Cc1[nH]nc(-c2ccc(O)c(O)c2O)c1-c1ccccc1,-,91
COc1ccc(NC(=O)N2CCCC2c2ccccc2Cl)c(OC)c1 (stereo not given),-,-
COc1cccc(CN2CCc3nc(N4CCN(C)CC4)ncc3C2)c1,-,-
N#CC1=C(N)Oc2n[nH]c(-c3cccs3)c2C1c1cccs1 (stereo not given),-,-
COc1ccc(-c2nnc(NC(=O)CS(=O)(=O)c3ccc(F)cc3)o2)c(OC)c1,-,-
COc1ccccc1C(=O)N1CCn2cnnc2C1,-,-
COc1ccc(OC)c(NC(=O)c2cccnc2)c1,-,-
Cc1ccc2[nH]cc(CCNC(=O)C3CCN(c4ccc(N5CCCCC5)nn4)CC3)c2c1,-,78
O=C1NN(c2ccc(Cl)c(Cl)c2)C(=O)/C1=C/c1ccc(N2CCOCC2)c([N+](=O)[O-])c1,-,-
Nc1c(Cl)cc(NS(=O)(=O)c2ccccc2)cc1Cl,-,-
Cc1c(Cl)c([N+](=O)[O-])nn1CCCC(=O)N(Cc1ccccc1)Cc1ccccc1,-,84.0
COc1cccc(C=C2Oc3c(ccc4c3CN(Cc3ccncc3)CO4)C2=O)c1,-,-
O=C(NCCc1c[nH]c2ccccc12)C1CCc2nc(N3CCCC3)ncc2C1 (stereo not given),-,54
CS(=O)(=O)N1CCN(C(=O)Cc2noc3ccccc23)CC1,-,-
CC(=O)NC(/C=C/c1ccccc1)c1cc([N+](=O)[O-])c2cccnc2c1O (stereo not given),-,100.0
O=C(c1ccc(=O)[nH]n1)N1CCN(c2ccc(-c3ccccn3)nn2)CC1,-,100
CC1(C)CC(=O)C2=C(C1)Nc1ccccc1NC2/C(Br)=C/c1ccccc1 (stereo not given),-,-
CCC(=O)Nc1c2c(nn1-c1ccccc1C)CSC2,-,-
COc1ccc(CNc2nc(-c3ccccc3)nnc2C)cc1,-,55.8
CN1c2cc(F)ccc2C(=O)NC12CCN(C(=O)c1ccccc1F)CC2,-,-
O=C(c1ccc(SCc2cccnc2)c([N+](=O)[O-])c1)N1CCCC1,-,-
CCN(CC)S(=O)(=O)c1ccc(Cl)c(C(N)=O)c1,-,-
Fc1ccc([C@@H]2Nc3c(F)cccc3[C@@H]3C=CC[C@@H]32)cc1,.,-
O=C(Nc1ccc(Br)cc1)/C(=C1\Nc2ccc([N+](=O)[O-])cc2N1)[N+](=O)[O-],52,-
N#CCSc1nc(-c2ccccc2)c(-c2ccccc2)o1,92.3!,-
SMILES,Pf apPOL inh,mHTT CaM bind
Cn1nc(CO)c2c1CCN(C(=O)c1ccc(C#N)cc1)C2,-,-
CCCc1cc(C2CCCN2C(=O)Cc2ccccc2Cl)no1 (stereo not given),-,-
CSc1ccc(N2CC(c3nnc(NC(=O)c4c(F)cccc4F)o3)CC2=O)cc1 (stereo not given),-,-
Cc1ccc(N2NC(=O)/C(=C\c3ccc(Br)cc3)C2=O)cc1C,-,-
CN1CCCc2cc(C(CNC(=O)Cc3cccs3)N3CCOCC3)ccc21 (stereo not given),-,-
CN(C)C1=NS(=O)(=O)c2ccccc21,-,-
CCCCCCN1C[C@H](n2cc(COC(=O)c3ccccc3)nn2)[C@@H](O)C[C@@H]1c1ccc(Cl)cc1,-,-
O=C(O)CNC(=O)c1ccccc1,-,-
Cc1ccc(C)c(-c2coc(-c3ccc(N)cc3)n2)c1,-,53
O=C(Nc1ccc(Cl)cc1)C1CCCN(c2nnc3ccccn23)C1 (stereo not given),-,-
CN(CC(=O)NCCC1=CCCCC1)S(=O)(=O)c1ccc2[nH]c3c(c2c1)CCCC3,-,63
Cc1ccc(C(=O)NC(Nc2ccccc2C)C(Cl)(Cl)Cl)cc1 (stereo not given),-,-
O=[N+]([O-])c1ccc2c(c1)C1C=CCC1C(C1CC=CCC1)N2 (stereo not given),.,-
Cc1cc(N2CCN(C(=O)c3cccs3)CC2)c(F)cc1[N+](=O)[O-],-,-
O=[N+]([O-])c1c(C(Cl)Cl)nn(-c2ccccc2)c1N1CCCC1,-,54
COc1cc(C(=O)Nc2sc3c(c2C(=O)O)CCC(C)C3)cc(OC)c1OC (stereo not given),-,-
Cc1cc(O)c(C(C)(C)C)cc1S(=O)c1cc(C(C)(C)C)c(O)cc1C,.,68
COc1ccc2oc(C)c(C(C)=O)c2c1,98,-
N#Cc1nc(COc2ccc(Br)cc2)oc1N1CCC(C(N)=O)CC1,-,-
CCc1ccc(C(C#N)=Cc2cccc3ccccc23)cc1,-,.
Cc1cc(-c2nnc(NC(=O)c3ccc4ncsc4c3)o2)nn1C,-,-
CSc1ccc(C=Nc2ccccn2)cc1,.,-
Cc1ccnc(NC(c2cccnc2)c2ccc3cccnc3c2O)c1 (stereo not given),-,100
COc1ccc(Cl)cc1NC(=O)c1c(NCc2ccncc2)sc2c1CCCC2,-,79.0
O=C(Cc1cccc(F)c1)N1CCC2(CC1)Nc1ccccc1-n1cccc12,-,59
SMILES,Pf apPOL inh,mHTT CaM bind
CCc1ccccc1N(C)C(=O)C1CCN(c2ncnc3c2nc2n3CCCCC2)CC1,-,-
O=C(Nc1cnc(N2CCCCC2)nc1)c1ccsc1,-,-
CCOC(=O)c1cccc(NS(=O)(=O)c2ccc3[nH]c4c(c3c2)CCCC4)c1,-,95
Brc1ccc(Nc2nc(NCc3ccco3)c3ccccc3n2)cc1,-,100.0
Cc1ccc(NC(=O)Cn2[nH]c3c(cnc4ccc(Cl)cc43)c2=O)cc1,-,-
Cc1ccc(CNC2=NCCNC23CCN(S(=O)(=O)c2ccccc2)CC3)cc1,-,-
CCN(CC)C(=O)c1ccc(OC)c(OC)c1,-,-
CCOc1ccccc1NC(=O)C1c2cc(OC)c(OC)cc2C(=O)N2CCc3ccccc3C12 (stereo not given),-,54
O=C(Cn1c(C(F)(F)F)nc2ccccc21)c1cccc([N+](=O)[O-])c1,-,-
CC(C)C1C(=O)N(Cc2cn(Cc3ccco3)nn2)CCS(=O)(=O)N1Cc1ccc(-c2ccccc2)cc1 (stereo not given),-,72.9
O=C(CCn1ccc(=O)[nH]c1=O)NCc1cccc(Oc2ccc(F)cc2)c1,-,-
COc1ccc(CC(=O)c2ccc(O)c(CN3CCC(C)CC3)c2O)cc1,-,-
Cc1ccc(CN2C(=O)C3CCCN3C(=O)c3ccccc32)cc1 (stereo not given),-,-
O=C(Cc1nc(-c2ccccn2)n[nH]1)Nc1ccccc1,-,72.8
Oc1cccc(CN2CCSCC2)c1,-,-
O=C1NN(c2ccccc2)C(=O)/C1=C/c1ccc(-c2ccccc2F)o1,-,-
Cc1ccccc1-n1nc2c(c1NC(=O)CSCc1ccccc1)CSC2,-,81
CCOc1ccc(N=c2scc(-c3ccc(F)cc3)n2CCCO)cc1,-,-
Cc1cc(Cl)cc2sc(N(CCCn3ccnc3)C(=O)c3cccs3)nc12,-,82
O=C(Nc1nc(-c2ccccc2)cs1)c1ccncc1,-,-

# From PubChem
